The values below come from PubChem BioAssay (NCATS).

Active and inactive are the calls of the source. Calls follow the shape of the full dose curve.

This test in a line: qHTS drug screen for cell cycle checkpoint inhibitors in PARPi-resistant BRCA-mutant ovarian cancer cell lines. (AID 1963452). Particulars: PEO1/OlaR viability, CellTiter-Glo luminescence, 96 h; for Z-AUC: stronger effect = lower value. The essentials:
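PEO1, PEO4 and PEO1/OlaR ovarian cancer cells, 600 per well, exposed 96 h at 37C to a dilution series. Viability read by CellTiter-Glo luminescence, normalized to DMSO and empty wells; activity summarized as Z-AUC.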

Where [1] appears, read: measured here: PEO1 parental Z-AUC.
Potency is read from the fitted curve at half-maximal effect.

Regarding `COc1ccc(COc2cc3oc(=O)c4cc(C(C)O)ccc4c3cc2OC)cc1` (stereo not drawn), the Z-AUC was 1.06 (inactive). The Z-AUC under setting [1] turned out to be 0.636. Where the note is “measured here: PEO4 Z-AUC”, the Z-AUC is 1.09.
For `COc1cc2nccc(Oc3ccc(NC(=O)NC4CC4)c(Cl)c3)c2cc1C(N)=O`, the Z-AUC was -1.2 (inactive). The Z-AUC under setting [1] turned out to be 0.621. The Z-AUC (measured here: PEO4 Z-AUC) came out at 0.0753.
Regarding `Cc1cc(Nc2nc(N[C@@H](C)c3ncc(F)cn3)ncc2Cl)n[nH]1`, the Potency is 12.3 µM (active). For the same compound, the Z-AUC under setting [1] was -1.18. In addition, under “measured here: PEO4 Z-AUC”, the Z-AUC is -1.3.
As for `COc1cc(Oc2ccnc3cc(OC)c(OC)cc23)ccc1NC(=O)NC(C)c1nccs1` (stereo not drawn), the Z-AUC was -0.894 (inactive). For the same compound, the Z-AUC under setting [1] is -0.402. Moreover, where the note is “measured here: PEO4 Z-AUC”, the Z-AUC is -0.764.
For `CS(=O)(=O)c1cccc(CNc2nc(Nc3ccc4c(c3)CCC(=O)N4)ncc2C(F)(F)F)c1`, the Z-AUC was -0.784 (inactive). The Z-AUC under setting [1] was -1.23. For the same compound, the Z-AUC (measured here: PEO4 Z-AUC) was -1.25.
For `CNCc1ccc(-c2[nH]c3cc(F)cc4c3c2CCNC4=O)cc1`, the Z-AUC is 0.567 (inactive). Further, under setting [1], the Z-AUC amounted to 0.569. For the setting “measured here: PEO4 Z-AUC”, the Z-AUC was 0.848.
For `CCn1c(-c2nonc2N)nc2c(C#CC(C)(C)O)ncc(OC[C@H]3CCCNC3)c21`, the Z-AUC is 1.22 (inactive). Besides, under setting [1], the Z-AUC is 0.92. Besides, the Z-AUC (measured here: PEO4 Z-AUC) is 1.41.
With `COc1ccc(-c2c(-c3ccc(O)cc3O)n[nH]c2C)cc1`, the Z-AUC was 0.835 (inactive). For the same compound, the Z-AUC under setting [1] is 0.673. Under “measured here: PEO4 Z-AUC”, the Z-AUC stood at 1.1.
The corresponding values for `C/C(=C\C(=O)Nc1ccccc1C(=O)O)c1ccc2ccccc2c1` are 0.258 (inactive), 0.668 and 0.827.
Consider `O=C(Nc1nc2ccccc2n1CCN1CCOCC1)c1cccc([N+](=O)[O-])c1`, for which the Z-AUC was 1.54 (inactive). The Z-AUC under setting [1] was found to be 1.06. The Z-AUC (measured here: PEO4 Z-AUC) was 1.04.
For `CS(=O)(=O)Oc1ccc2c(NC(N)=O)c(C(=O)c3ccc(Cl)cc3Cl)oc2c1`, the Z-AUC is 1.2 (inactive). Also, under setting [1], the Z-AUC was 1.13. The Z-AUC (measured here: PEO4 Z-AUC) turned out to be 1.11.
`c1ccc([C@H]2CN3CCSC3=N2)cc1`: the Z-AUC was -0.761 (inactive). Moreover, the Z-AUC under setting [1] was -0.401. Besides, the Z-AUC (measured here: PEO4 Z-AUC) was -0.638.
The corresponding values for `Nc1cccc(S(=O)(=O)N2CCCN(S(=O)(=O)c3ccc4c(c3)OCCO4)CC2)c1` are 1.03 (inactive), 0.843 and 0.787.
In the case of `COCCNCCCn1c(C(=O)CF)c(-c2ccc(C)cc2)c2c(N)ncnc21`, the Z-AUC is 0.937 (inactive). Further, the Z-AUC under setting [1] turned out to be 1.02. Besides, the Z-AUC (measured here: PEO4 Z-AUC) was 1.22.
`CCOc1cc(N2CCC(O)CC2)ccc1Nc1ncc2c(n1)N(C)c1ccccc1C(=O)N2C`: the Z-AUC was -0.264 (inactive). Also, the Z-AUC under setting [1] turned out to be 0.271. Besides, the Z-AUC (measured here: PEO4 Z-AUC) was 0.379.
The corresponding values for `Cc1cccc(-c2[nH]c(C(C)(C)C)nc2-c2ccc3nccnc3c2)n1` are 0.914 (inactive), 0.697 and 0.424.
With `CO[C@@H]1[C@H](N(C)C(=O)c2ccccc2)C[C@H]2O[C@]1(C)n1c3ccccc3c3c4c(c5c6ccccc6n2c5c31)C(=O)NC4`, the Potency is 1.55 µM (active). The Z-AUC under setting [1] is -1.27. Moreover, the Z-AUC (measured here: PEO4 Z-AUC) was -1.21.
Take `CC(C)(N)C(=O)N[C@H](COCc1ccccc1)C(=O)N1CCC2(CC1)CN(S(C)(=O)=O)c1ccccc12`: the Z-AUC is 1.64 (inactive). For the same compound, under setting [1], the Z-AUC amounted to 1.18. In addition, the Z-AUC (measured here: PEO4 Z-AUC) was found to be 1.52.
Turning to `CCC(C)(C)C(=O)O[C@H]1C[C@@H](C)C=C2C=C[C@H](C)[C@H](CC[C@@H]3C[C@@H](O)CC(=O)O3)[C@H]21`, the Z-AUC is 1.29 (inactive). Besides, the Z-AUC under setting [1] was determined as 1.6. Also, where the note is “measured here: PEO4 Z-AUC”, the Z-AUC came to 2.06.
Turning to `CC[C@H](Nc1ncnc2nc[nH]c12)c1nc2cccc(F)c2c(=O)n1-c1ccccc1`, the Z-AUC was 0.714 (inactive). In addition, under setting [1], the Z-AUC was determined as 0.526. Also, the Z-AUC (measured here: PEO4 Z-AUC) came out at 0.476.
`Cc1cnc(Nc2ccc(OCCN3CCCC3)cc2)nc1Nc1cccc(S(=O)(=O)NC(C)(C)C)c1`: the Potency is 1.95 µM (active). Besides, under setting [1], the Z-AUC was -1.63. Moreover, under “measured here: PEO4 Z-AUC”, the Z-AUC is -1.56.
